Only some compounds are listed: those with a hit (about 21% of all), similar ones and a draw of the others.
Pf growth 48h – Primary qHTS for delayed death inhibitors of the malarial parasite plastid, 48 hour incubation | hit rate 5.9% among 310,000 | AID 504832, 2011 | P. falciparum luciferase growth in erythrocytes, 48 h | Potency, µM (doses to about 28.7 µM), for inactives: at the highest dose activity change, negative = inhibition, actives largely listed as inhibitors; further: potency means the concentration at half of the fitted maximal effect; on the % scale 0 is the no-effect control and ±100 the full control effect
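Here the parasites carry a stable luciferase gene and grow inside erythrocytes in Albumax-based RPMI medium with compound for one erythrocytic cycle. Activity is scored as loss of luminescent signal.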
Pf growth 96h – Primary qHTS for delayed death inhibitors of the malarial parasite plastid, 96 hour incubation; Potency, µM (top dose mostly 28.7 µM), for the others: top-dose activity change, negative = inhibition, actives largely listed as inhibitors; P. falciparum luciferase reporter growth, 96 h; hit rate 6.9% among 320,000; further: potency means the concentration at half of the fitted maximal effect; on the % scale 0 is the no-effect control and ±100 the full control effect
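96 h incubation, 37 C, 5% CO2, of luciferase-reporter P. falciparum-infected RBCs (2% hematocrit, 0.05% parasitemia final) with test compounds; endpoint luminescence.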
HCV inhibitor – qHTS Assay for Inhibitors of Hepatitis C Virus (HCV). AID 651820, 2012. hit rate 3.4% among 340,000. Potency, µM (top dose mostly 41.8 µM), for inactives: top-dose activity change, negative = inhibition, usual class: inhibitors. Huh7.5.1 HCVcc-Cre infection, luciferase reporter, 44 h; further: potency means the concentration at half of the fitted maximal effect; on the % scale 0 is the no-effect control and ±100 the full control effect
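After 44 h co-culture of compound, cells and HCVcc-Cre (~0.5 moi), substrate is added for 15 min at room temperature and luciferase measured over 15 sec. Cells were seeded at 1,000/well and pre-cultured 4 h.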
AMA1 RON2 block – qHTS for Inhibitors of AMA1-RON; Towards Development of Antimalarial Drug Lead: Primary Screen. AlphaScreen AMA1-biotinylated RON2 peptide binding. Potency, µM (highest dose often 58.2 µM), without a hit: top-dose activity change, negative = inhibition, hits mostly inhibitors. hit rate 0.2% among 360,000;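 further: potency means the concentration at half of the fitted maximal effect; 0% = vehicle wells and -100% = peptide control; nearly all actives have a fitted effect of over 45% in size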
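AMA1 (3D7) with his tag at 25 nM final met compounds first, then biotinylated RON2 peptide at 25 nM; detection used donor plus acceptor beads, 10 µg/mL apiece, read by AlphaScreen after 30 min at room temperature.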
Shiga inhibitor – A qHTS for Small Molecule Inhibitors of Shiga Toxin; Vero cells, Shiga toxin protein synthesis inhibition reporter; inhibition, % at 38.7 µM; AID 2315, 2010; hit rate 9.2% among 290,000; in the data active means inhibition mostly above about 28%, no sharp cut-off; inactive means mostly below about 43%; further: 0% is about no effect
CHX counter – Cycloheximide Counterscreen for Small Molecule Inhibitors of Shiga Toxin. max response, %. cell reporter, cycloheximide protein synthesis inhibition counterscreen. hit rate 12% among 300,000. AID 2314, 2010; in the data active means max response mostly above about 13%, no sharp cut-off; inactive means mostly below about 14%; further: read at 38.3 µM for the half of the compounds with a filed dose; 0% is about no effect
* marks the source's active call; other numbers are inactive results; u = inconclusive; x = not tested or not shown; ! = a repeat was not active; [ ] = another dose, or the depositor's remark. Unless noted, the call rests on the fitted dose curve; in most records, active means well fitted curve in the direction sought with a large enough effect; inconclusive means small, poorly fitted or top-dose-only effect, or another doubt; inactive means no such curve, though single readings can be large; an effect the other way counts as inactive or inconclusive.

SMILES	Pf growth 48h	Pf growth 96h	HCV inhibitor	AMA1 RON2 block	Shiga inhibitor	CHX counter
COC(=O)c1cccc(NC(=O)c2cc3sccc3n2C)c1	150%	3%	14µM*	-14%	109*	29*
CC(=O)NC(C)(c1ccccc1)c1nc(-c2cccc(C#N)c2)cs1 (centres undefined)	x	x	x	-7%	x	x
CCCOc1ccc(NC(=O)C2CC(=O)N/C(=N/N=C(\C)CCc3ccc4c(c3)OCO4)S2)cc1 (centres undefined)	3%	u	-12%	-14%	-11	-3
CO[C@H]1[C@H](O[C@H]2O[C@@H](C)[C@@H](O[C@@H]3C[C@](C)(O)[C@H](O)[C@H](C)O3)[C@@H](N(C)C)[C@@H]2O)[C@@H](CC=O)C[C@@H](C)[C@@H](O[C@H]2CC[C@H](N(C)C)[C@H](C)O2)/C=C\C=C/C[C@@H](C)OC(=O)C[C@H]1O	-7%[12.8 µM]	2µM*	x	x	x	x
CCCOc1cccc(-c2cc(C(=O)NNC(=S)NCC)c3ccccc3n2)c1	10µM*	x	-24%	64%	87*	25*
S=c1nc(-c2ccccc2)n(Cc2ccco2)c2c1CCCC2	-1%	-5%	x	x	-12	-1
Cc1ccccc1NC(=O)Cc1nc(COC(=O)c2ccc(Cl)c(S(N)(=O)=O)c2)cs1	u	13µM*	-29%	8%	x	x
COC(=O)c1[nH]c2cccc(Cl)c2c1NC(=O)CN1CCCCC1C (centres undefined)	u	4.1µM*	-8%	18%	-10	-2
CCn1c(SCC(=O)N2CCN(c3ccccc3)CC2)nc2c(c1=O)SC(C)C2 (centres undefined)	u	u	-10%	-16%	6	-3
CCOC(=O)C1=C(C)N=c2s/c(=C/c3ccc(OCC(=O)O)cc3)c(=O)n2C1c1ccc(F)cc1 (centres undefined)	3.3µM*	u	-10%	-4%	-1	-1
O=c1[nH]c(C2CCN(S(=O)(=O)/C=C/c3ccccc3)CC2)nc2c1nnn2Cc1ccc(F)cc1	1.9µM*	u	-17%	-3%	-2	-4
CN(C(=O)c1cccc(COc2ccc(Cl)cc2Cl)c1)c1ccccc1	109%	u	u	23%	185*	171*
CSc1ccccc1OCc1cc(C(=O)NC(C)c2cnn(C)c2)no1 (centres undefined)	17%	u	-6%	-15%	-8	13
c1ccc(-c2noc(C3CCC3)n2)nc1	61%	77%	4%	-4%	50*	28*
Cc1ccc(/C=C2\CCC(C3CCCC3)C2=O)cc1 (centres undefined)	259%	-4%	12%	8%	61*	56*
Cc1ccc(C(=O)NCc2ccc3c(c2)OCO3)o1	39%	-13%	16%	7%	x	2
CCCOc1ccc(C(=O)Nc2ccc(N(C)C)cc2)cc1	186%	x	-22%	-1%	141*	47*
O=C(Cn1cc(COc2ccc(-n3cccc3)cc2)nn1)NS(=O)(=O)c1ccccc1C(F)(F)F	x	x	x	-18%	x	x
Cc1cc2c(s1)c1cnn(Cc3ccc(C(C)C)cc3)c(=O)c1n2C	x	x	x	x	-3	-2
O=C(NN=Cc1c(O)ccc2ccccc12)c1ccc2c(c1)OCO2	x	x	5µM*	79%	x	x
CCc1cc(=O)oc2cc(C)cc(OC(C)C(=O)NCc3cccnc3)c12 (centres undefined)	u	u	-14%	-6%	3	-2
CCOC(=O)Nc1c(C(=O)OC)[nH]c2cc(OC)ccc12	14%	u	25µM*	-1%	-7	5
Nc1c(-c2ccccc2)nc(Cl)nc1-c1ccccc1	50%	-51%	u	3%	-16	14
O=C(CSc1nncn1-c1ccccc1)Nc1cc(F)ccc1F	44%	0%	4%	-5%	-7	-2
CCN(CC)S(=O)(=O)c1ccc(N2CCCC2)c(NC(=O)C2=COCCO2)c1	15%	-20%	18%	-12%	x	x
CN(C)CCCN1C(=O)c2oc3ccc(Cl)cc3c(=O)c2C1c1cccnc1 (centres undefined)	u	u	1%	9%	2	5
Cc1nn(-c2ccccc2)c2sc(C(=O)N3CCCCC3)cc12	46%	2%	u	-4%	114*	48*
CC(C)n1c2ccccc2c2nnc(SCC(=O)Nc3ccccc3C(=O)O)nc21	u	-7%	6%	-4%	-16	-4
